# Tests used:
# Assay in all cases: DAPPL (digital affinity profiling via proximity ligation, sequencing); 10 mM Tris-HCl pH 7.5, 50 mM NaCl, 1 mM DTT, 4% glycerol, room temperature, 30 min; GST-TFs on glutathione beads, 16-mer random dsDNA library, 0.1% formaldehyde crosslink after washing; high values mean tight binding
# FLI1 = target: T1, FLI1 (Homo sapiens, UniProt Q01543 1-452); conditions: protein: recombinant; tags: N-terminal GST; dsDNA, one strand shown
# T1 sequence: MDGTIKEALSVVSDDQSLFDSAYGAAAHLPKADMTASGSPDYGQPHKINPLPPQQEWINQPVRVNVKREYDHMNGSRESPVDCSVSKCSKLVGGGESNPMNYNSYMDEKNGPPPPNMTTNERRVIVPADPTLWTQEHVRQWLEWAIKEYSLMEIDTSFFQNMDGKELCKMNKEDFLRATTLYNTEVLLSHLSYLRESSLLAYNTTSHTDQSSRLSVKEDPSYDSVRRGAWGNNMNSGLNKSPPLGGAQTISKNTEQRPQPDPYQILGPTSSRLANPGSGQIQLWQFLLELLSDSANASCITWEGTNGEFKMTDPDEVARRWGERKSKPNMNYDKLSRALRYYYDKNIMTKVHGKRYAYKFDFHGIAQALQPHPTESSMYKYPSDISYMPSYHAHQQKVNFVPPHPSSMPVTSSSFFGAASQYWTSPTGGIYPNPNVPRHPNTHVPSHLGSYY
# In short: (§1)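 GST fusions of human transcription factors were expressed in yeast and captured with glutathione beads. Once given DNA barcodes and pooled alongside a tag-only sample, they were incubated for 30 min at room temperature with 200 nmole of a random double-stranded 16-mer DNA library in Tris/NaCl/DTT/glycerol buffer, then washed, crosslinked (0.1% formaldehyde), proximity-ligated, PCR-amplified and sequenced on an Illumina NextSeq500. The binding signal of each hexamer is its read frequency for a factor divided by its frequency for the tag-only sample.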
# ELK1 = target: T2, ELK1 (Homo sapiens, UniProt P19419 1-428); conditions: protein: recombinant; tags: N-terminal GST; dsDNA, one strand shown
# T2 sequence: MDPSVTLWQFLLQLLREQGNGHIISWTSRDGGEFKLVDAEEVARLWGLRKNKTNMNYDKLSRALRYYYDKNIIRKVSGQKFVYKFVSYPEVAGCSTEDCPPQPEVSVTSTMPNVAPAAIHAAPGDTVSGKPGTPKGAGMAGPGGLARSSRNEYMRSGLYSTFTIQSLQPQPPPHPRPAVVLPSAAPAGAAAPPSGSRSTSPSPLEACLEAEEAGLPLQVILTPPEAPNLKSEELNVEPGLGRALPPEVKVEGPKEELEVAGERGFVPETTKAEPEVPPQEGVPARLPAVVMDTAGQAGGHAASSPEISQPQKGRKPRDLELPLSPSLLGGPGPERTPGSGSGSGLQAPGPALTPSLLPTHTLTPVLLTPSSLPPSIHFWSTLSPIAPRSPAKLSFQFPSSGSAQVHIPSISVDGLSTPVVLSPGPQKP
# In short: as §1
# GABPA = target: T3, GABPA (Homo sapiens, UniProt Q06546 1-454); conditions: protein: recombinant; tags: N-terminal GST; dsDNA, one strand shown
# T3 sequence: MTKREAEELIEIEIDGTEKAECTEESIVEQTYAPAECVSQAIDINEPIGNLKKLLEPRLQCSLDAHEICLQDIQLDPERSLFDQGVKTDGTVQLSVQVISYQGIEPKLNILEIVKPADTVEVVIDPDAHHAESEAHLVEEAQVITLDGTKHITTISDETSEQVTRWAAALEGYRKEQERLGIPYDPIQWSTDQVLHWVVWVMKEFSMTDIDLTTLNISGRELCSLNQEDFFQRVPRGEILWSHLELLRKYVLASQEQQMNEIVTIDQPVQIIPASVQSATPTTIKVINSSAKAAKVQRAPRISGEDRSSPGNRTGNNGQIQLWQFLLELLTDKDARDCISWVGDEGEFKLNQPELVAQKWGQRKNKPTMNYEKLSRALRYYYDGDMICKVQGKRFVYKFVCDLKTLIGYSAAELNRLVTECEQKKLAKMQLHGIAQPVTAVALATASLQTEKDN
# In short: as §1
# ERG = target: T4, ERG (Homo sapiens, UniProt P11308 1-479); conditions: protein: recombinant; tags: N-terminal GST; dsDNA, one strand shown
# T4 sequence: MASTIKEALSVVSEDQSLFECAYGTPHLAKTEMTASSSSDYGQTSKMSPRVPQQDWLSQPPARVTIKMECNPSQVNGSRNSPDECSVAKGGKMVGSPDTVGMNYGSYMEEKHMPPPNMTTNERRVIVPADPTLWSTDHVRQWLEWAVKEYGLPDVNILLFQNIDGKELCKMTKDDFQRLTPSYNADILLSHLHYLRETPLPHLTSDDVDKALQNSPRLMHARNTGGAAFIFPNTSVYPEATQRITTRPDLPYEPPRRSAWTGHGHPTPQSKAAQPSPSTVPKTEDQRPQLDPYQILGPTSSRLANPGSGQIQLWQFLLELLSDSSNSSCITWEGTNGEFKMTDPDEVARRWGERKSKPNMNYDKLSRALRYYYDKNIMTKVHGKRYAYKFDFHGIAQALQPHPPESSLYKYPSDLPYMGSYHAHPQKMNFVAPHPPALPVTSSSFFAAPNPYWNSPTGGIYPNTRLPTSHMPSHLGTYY
# In short: as §1
# ELF1 = ELF1 (Homo sapiens, UniProt P32519 1-619); conditions: protein: recombinant; tags: N-terminal GST; dsDNA, one strand shown
# Chain of ELF1 (P32519 whole entry): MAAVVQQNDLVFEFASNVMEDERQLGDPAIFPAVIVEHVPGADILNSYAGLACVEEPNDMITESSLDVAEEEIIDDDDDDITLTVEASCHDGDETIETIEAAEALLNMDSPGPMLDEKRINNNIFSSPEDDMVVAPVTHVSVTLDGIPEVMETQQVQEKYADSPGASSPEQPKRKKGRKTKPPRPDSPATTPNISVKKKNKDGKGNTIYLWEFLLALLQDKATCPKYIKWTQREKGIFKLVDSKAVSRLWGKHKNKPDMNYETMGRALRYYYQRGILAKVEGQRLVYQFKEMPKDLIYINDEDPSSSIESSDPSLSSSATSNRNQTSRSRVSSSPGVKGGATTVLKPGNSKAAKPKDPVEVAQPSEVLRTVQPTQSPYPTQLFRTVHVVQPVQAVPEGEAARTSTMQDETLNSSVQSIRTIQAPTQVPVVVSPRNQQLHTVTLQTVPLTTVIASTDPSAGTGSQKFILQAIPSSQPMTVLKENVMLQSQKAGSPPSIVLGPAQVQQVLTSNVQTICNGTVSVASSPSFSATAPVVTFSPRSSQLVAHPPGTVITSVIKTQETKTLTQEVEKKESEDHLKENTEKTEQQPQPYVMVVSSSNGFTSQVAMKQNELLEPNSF
# In short: as §1
# EHF = target: T5, EHF (Homo sapiens, UniProt Q9NZC4 1-300); conditions: protein: recombinant; tags: N-terminal GST; dsDNA, one strand shown
# T5 sequence: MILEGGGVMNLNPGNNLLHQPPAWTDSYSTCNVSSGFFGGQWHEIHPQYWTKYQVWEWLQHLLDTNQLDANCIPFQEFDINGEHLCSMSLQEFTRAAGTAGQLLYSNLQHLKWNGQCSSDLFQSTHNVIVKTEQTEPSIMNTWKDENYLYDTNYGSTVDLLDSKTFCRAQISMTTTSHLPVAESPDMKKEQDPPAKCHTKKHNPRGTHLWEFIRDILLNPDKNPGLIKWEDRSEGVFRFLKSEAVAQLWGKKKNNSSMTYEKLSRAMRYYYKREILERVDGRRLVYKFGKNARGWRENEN
# In short: as §1
# SPI1 = SPI1 (Homo sapiens, UniProt P17947 1-270); conditions: protein: recombinant; tags: N-terminal GST; dsDNA, one strand shown
# In short: as §1
# SPIB = SPIB (Homo sapiens, UniProt Q01892 1-262); conditions: protein: recombinant; tags: N-terminal GST; dsDNA, one strand shown
# Chain of SPIB (Q01892 whole entry): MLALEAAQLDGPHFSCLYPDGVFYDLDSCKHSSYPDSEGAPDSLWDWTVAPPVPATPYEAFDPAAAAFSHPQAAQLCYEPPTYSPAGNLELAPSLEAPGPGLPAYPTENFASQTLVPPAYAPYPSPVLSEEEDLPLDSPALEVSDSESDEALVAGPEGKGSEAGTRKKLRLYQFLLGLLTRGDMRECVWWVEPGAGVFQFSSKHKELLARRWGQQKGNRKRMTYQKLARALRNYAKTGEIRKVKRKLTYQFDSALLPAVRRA
# In short: as §1
# ELK3 = target: T6, ELK3 (Homo sapiens, UniProt P41970 1-407); conditions: protein: recombinant; tags: N-terminal GST; dsDNA, one strand shown
# T6 sequence: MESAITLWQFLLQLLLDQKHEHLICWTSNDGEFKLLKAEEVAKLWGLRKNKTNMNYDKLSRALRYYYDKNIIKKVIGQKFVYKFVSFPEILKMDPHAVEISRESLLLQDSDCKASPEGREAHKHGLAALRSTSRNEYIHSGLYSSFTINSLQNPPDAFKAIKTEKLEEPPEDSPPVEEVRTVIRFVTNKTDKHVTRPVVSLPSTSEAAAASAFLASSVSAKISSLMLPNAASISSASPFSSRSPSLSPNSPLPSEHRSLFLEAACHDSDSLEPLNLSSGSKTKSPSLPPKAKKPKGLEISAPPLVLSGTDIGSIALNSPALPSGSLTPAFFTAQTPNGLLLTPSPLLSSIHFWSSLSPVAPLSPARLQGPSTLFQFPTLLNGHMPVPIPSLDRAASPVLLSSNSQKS
# In short: as §1
# FEV = target: T7, FEV (Homo sapiens, UniProt Q99581 1-238); conditions: protein: recombinant; tags: N-terminal GST; dsDNA, one strand shown
# T7 sequence: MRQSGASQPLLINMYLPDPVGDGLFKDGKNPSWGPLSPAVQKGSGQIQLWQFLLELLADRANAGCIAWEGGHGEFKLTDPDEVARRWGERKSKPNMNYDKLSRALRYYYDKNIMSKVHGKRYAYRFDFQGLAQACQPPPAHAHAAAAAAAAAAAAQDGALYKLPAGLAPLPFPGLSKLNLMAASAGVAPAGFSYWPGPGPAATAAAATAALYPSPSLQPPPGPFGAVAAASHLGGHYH
# In short: as §1
# ETV5 = ETV5 (Homo sapiens, UniProt P41161 1-510); conditions: protein: recombinant; tags: N-terminal GST; dsDNA, one strand shown
# Chain of ETV5 (P41161 whole entry): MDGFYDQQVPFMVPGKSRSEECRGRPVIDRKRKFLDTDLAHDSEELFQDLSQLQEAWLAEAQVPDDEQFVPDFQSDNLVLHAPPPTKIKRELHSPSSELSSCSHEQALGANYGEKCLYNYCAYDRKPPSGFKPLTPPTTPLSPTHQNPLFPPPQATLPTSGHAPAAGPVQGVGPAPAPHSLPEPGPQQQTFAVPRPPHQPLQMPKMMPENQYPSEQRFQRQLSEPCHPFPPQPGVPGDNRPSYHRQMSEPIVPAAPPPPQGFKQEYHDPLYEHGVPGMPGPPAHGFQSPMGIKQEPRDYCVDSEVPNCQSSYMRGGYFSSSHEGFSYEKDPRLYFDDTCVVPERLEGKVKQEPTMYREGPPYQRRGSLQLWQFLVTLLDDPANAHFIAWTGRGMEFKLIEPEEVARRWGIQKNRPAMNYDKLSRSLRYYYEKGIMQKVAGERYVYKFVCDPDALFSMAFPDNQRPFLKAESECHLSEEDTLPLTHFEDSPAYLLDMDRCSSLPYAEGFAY
# In short: as §1
# HSF1 = HSF1 (Homo sapiens, UniProt Q00613 1-529); conditions: protein: recombinant; tags: N-terminal GST; chain copies: 3; dsDNA, one strand shown
# Chain of HSF1 (Q00613 whole entry): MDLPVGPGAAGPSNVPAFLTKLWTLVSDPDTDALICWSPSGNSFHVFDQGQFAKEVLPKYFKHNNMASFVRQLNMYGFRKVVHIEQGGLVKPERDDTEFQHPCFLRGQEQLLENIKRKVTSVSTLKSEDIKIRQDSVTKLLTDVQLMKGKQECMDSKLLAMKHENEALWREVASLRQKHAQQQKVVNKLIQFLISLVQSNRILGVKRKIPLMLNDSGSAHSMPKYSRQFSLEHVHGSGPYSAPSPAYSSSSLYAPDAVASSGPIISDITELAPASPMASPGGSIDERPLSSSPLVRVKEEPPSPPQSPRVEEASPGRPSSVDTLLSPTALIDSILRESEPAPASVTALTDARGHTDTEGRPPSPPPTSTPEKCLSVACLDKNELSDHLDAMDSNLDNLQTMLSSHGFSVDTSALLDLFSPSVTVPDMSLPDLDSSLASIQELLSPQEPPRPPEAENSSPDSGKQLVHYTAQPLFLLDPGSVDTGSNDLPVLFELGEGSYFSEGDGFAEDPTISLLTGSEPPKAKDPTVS
# In short: as §1
# SPIC = target: T8, SPIC (Homo sapiens, UniProt Q8N5J4 1-248); conditions: protein: recombinant; tags: N-terminal GST; dsDNA, one strand shown
# T8 sequence: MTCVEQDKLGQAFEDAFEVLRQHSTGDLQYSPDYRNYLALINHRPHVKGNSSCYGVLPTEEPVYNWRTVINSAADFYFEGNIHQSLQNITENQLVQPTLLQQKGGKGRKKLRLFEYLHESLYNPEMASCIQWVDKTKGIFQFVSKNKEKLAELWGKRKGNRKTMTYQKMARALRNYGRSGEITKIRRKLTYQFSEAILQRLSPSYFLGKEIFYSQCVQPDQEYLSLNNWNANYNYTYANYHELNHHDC
# In short: as §1
# ELF4 = ELF4 (Homo sapiens, UniProt Q99607 1-663); conditions: protein: recombinant; tags: N-terminal GST; dsDNA, one strand shown
# Chain of ELF4 (Q99607 whole entry): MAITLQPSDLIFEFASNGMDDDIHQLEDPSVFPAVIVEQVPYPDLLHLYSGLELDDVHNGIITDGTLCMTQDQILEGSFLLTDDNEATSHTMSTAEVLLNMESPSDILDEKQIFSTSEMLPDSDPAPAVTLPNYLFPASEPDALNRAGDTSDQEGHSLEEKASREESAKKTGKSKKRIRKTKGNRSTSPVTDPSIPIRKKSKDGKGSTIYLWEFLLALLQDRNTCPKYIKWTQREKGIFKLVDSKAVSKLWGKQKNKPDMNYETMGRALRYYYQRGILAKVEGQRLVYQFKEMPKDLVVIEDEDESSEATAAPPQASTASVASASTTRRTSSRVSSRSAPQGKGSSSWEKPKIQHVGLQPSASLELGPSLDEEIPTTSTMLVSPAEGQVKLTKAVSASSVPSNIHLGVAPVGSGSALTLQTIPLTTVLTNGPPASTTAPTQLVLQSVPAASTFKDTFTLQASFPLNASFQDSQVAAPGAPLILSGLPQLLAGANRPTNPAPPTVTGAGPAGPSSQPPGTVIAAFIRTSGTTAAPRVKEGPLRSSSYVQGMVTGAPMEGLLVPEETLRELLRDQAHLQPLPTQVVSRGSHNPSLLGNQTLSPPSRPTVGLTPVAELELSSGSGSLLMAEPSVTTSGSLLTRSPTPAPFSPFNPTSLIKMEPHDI
# In short: as §1
# ELK4 = target: T9, ELK4 (Homo sapiens, UniProt P28324-2 1-405); conditions: protein: recombinant; tags: N-terminal GST; dsDNA, one strand shown
# T9 sequence: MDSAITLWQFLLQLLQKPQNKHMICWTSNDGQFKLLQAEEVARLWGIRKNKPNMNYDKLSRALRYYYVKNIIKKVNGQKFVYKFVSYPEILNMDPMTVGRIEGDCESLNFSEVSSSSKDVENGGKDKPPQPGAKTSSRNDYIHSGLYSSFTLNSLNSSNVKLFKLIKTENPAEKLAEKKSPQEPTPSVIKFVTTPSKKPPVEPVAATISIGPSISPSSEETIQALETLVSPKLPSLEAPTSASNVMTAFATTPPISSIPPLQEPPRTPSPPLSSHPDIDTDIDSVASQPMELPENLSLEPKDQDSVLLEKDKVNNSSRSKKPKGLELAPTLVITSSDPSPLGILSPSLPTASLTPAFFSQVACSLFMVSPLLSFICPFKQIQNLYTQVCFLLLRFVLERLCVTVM
# In short: as §1
# ETV2 = target: T10, ETV2 (Homo sapiens, UniProt O00321 1-342); conditions: protein: recombinant; tags: N-terminal GST; dsDNA, one strand shown
# T10 sequence: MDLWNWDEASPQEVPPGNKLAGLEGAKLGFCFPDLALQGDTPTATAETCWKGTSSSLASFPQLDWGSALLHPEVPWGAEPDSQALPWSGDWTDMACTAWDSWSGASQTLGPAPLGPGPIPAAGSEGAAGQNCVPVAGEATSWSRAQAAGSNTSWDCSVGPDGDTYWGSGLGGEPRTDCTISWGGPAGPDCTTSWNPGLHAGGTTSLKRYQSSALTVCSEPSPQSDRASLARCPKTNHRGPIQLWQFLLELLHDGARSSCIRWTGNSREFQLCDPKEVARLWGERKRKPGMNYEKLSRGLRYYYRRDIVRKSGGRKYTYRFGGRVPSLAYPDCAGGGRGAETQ
# In short: as §1
# ELF3 = target: T11, ELF3 (Homo sapiens, UniProt P78545 1-371); conditions: protein: recombinant; tags: N-terminal GST; dsDNA, one strand shown
# T11 sequence: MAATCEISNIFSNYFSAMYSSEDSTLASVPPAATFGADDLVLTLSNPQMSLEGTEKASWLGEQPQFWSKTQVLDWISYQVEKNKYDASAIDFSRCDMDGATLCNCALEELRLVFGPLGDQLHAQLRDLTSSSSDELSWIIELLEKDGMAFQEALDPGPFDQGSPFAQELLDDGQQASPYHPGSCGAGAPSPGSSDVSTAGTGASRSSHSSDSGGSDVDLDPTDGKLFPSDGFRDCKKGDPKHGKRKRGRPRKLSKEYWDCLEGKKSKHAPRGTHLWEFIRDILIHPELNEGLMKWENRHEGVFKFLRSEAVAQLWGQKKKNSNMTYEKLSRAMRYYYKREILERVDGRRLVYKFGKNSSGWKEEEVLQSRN
# In short: as §1
# CRX = CRX (Homo sapiens, UniProt O43186 1-299); conditions: protein: recombinant; tags: N-terminal GST; dsDNA, one strand shown
# Chain of CRX (O43186 whole entry): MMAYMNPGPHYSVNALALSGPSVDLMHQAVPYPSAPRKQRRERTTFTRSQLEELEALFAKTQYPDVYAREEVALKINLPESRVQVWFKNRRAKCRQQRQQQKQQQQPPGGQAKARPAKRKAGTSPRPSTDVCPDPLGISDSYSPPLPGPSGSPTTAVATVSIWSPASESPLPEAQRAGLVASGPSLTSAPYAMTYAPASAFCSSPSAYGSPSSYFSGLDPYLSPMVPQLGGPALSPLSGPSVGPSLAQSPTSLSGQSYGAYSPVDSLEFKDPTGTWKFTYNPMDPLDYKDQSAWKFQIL
# In short: as §1
# ETV1 = ETV1 (Homo sapiens, UniProt P50549 1-477); conditions: protein: recombinant; tags: N-terminal GST; dsDNA, one strand shown
# Chain of ETV1 (P50549 whole entry): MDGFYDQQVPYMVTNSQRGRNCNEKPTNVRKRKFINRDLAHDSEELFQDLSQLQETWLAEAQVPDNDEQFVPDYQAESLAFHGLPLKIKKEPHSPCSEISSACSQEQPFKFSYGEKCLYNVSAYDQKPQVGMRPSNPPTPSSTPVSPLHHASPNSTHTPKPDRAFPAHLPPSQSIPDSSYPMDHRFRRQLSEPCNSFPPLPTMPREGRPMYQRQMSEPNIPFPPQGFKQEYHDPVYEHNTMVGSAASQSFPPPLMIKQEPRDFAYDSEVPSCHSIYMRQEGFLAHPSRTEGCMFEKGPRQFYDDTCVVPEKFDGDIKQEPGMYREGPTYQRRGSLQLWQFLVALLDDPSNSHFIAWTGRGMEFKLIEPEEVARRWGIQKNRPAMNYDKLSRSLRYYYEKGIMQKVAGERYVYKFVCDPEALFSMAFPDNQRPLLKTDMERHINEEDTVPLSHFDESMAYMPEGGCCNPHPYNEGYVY
# In short: as §1
sequence,measurement,setting,value
TACCTA,binding signal,FLI1,"1.32 fold enrichment (6-mer frequency, TF over GST control)"
same,binding signal,ELK1,"1.26 fold enrichment (6-mer frequency, TF over GST control)"
same,binding signal,GABPA,"1.24 fold enrichment (6-mer frequency, TF over GST control)"
same,binding signal,ERG,"1.13 fold enrichment (6-mer frequency, TF over GST control)"
same,binding signal,ELF1,"1.34 fold enrichment (6-mer frequency, TF over GST control)"
same,binding signal,EHF,"1.22 fold enrichment (6-mer frequency, TF over GST control)"
same,binding signal,SPI1,"1.28 fold enrichment (6-mer frequency, TF over GST control)"
same,binding signal,SPIB,"1.22 fold enrichment (6-mer frequency, TF over GST control)"
same,binding signal,ELK3,"1.23 fold enrichment (6-mer frequency, TF over GST control)"
same,binding signal,FEV,"1.2 fold enrichment (6-mer frequency, TF over GST control)"
same,binding signal,ETV5,"1.31 fold enrichment (6-mer frequency, TF over GST control)"
same,binding signal,HSF1,"1.28 fold enrichment (6-mer frequency, TF over GST control)"
same,binding signal,SPIC,"1.19 fold enrichment (6-mer frequency, TF over GST control)"
same,binding signal,ELF4,"1.3 fold enrichment (6-mer frequency, TF over GST control)"
same,binding signal,ELK4,"1.35 fold enrichment (6-mer frequency, TF over GST control)"
same,binding signal,ETV2,"1.21 fold enrichment (6-mer frequency, TF over GST control)"
same,binding signal,ELF3,"1.3 fold enrichment (6-mer frequency, TF over GST control)"
same,binding signal,CRX,"1.55 fold enrichment (6-mer frequency, TF over GST control)"
same,binding signal,ETV1,"1.34 fold enrichment (6-mer frequency, TF over GST control)"
